The list is not random: actives were taken first. Their share in the collection is about 3.5%.
MITF inh: inhibitors of human MITF; O75030; AlphaScreen MITF homodimerization, bead proximity signal; inhibition, % at 2.6 µM; 0.91% of 650,000 active; AID 1259374; in the data active means inhibition above about 50%;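 further: 0% = vehicle wells with protein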
Target sequence (O75030 whole entry, looked up): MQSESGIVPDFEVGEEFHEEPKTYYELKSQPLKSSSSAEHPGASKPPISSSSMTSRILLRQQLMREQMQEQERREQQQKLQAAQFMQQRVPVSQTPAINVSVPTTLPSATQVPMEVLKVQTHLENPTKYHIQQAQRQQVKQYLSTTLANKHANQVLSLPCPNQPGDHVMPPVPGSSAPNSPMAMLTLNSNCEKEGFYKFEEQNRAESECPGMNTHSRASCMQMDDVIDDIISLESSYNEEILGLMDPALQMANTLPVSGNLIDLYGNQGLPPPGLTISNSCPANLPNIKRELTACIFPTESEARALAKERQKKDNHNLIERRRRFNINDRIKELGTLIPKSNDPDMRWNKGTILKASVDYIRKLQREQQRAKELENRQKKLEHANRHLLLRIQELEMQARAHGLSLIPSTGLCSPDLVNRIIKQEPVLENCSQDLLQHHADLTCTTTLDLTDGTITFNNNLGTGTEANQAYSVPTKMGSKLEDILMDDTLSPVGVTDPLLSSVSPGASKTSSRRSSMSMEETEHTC
TEAD-YAP inh: TEAD-YAP interaction inhibition; 1.4% of 640,000 active; inhibition, % at 9.12 µM; HEK-TIYL cells, TEAD-Gal4/YAP UAS-luciferase luminescence; in the data active means inhibition above about 32%;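 further: 0% = median of test compound wells and 100% = reference inhibitor wells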
FBW7 act: human FBW7 E3 ligase activation, primary screen; Q969H0; normalized activity (activation), % at 26.1 µM; 0.13% of 650,000 active; AlphaScreen FBW7–phospho-cyclin E peptide binding, activator screen; in the data active means normalized activity above about 1.9%;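 further: purified mutant Fbw7 with reduced substrate affinity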
GPR151 ag: human GPR151 activation. Q8TDV0. 1% of 650,000 active. PathHunter beta-arrestin GPR151 cells, luminescence. activation, % at 11.2 µM; in the data active means activation above about 4.9%;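 further: 0% = median of compound wells and 100% = cells with positive control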
Active calls of the source: *; / = no result shown.

SMILES	MITF inh	TEAD-YAP inh	FBW7 act	GPR151 ag
CN1CCc2nc(SCC(=O)OCc3ccccc3)c(C#N)c(-c3ccccc3)c2C1	7	-2	0	0
O=C(c1nccs1)C1CCN(C(=O)CC2CCCC2)CC1	-5	1	0	0
COc1ccc(-c2nc(NCCN3CCOCC3)c3ncn(-c4ccsc4)c3n2)cc1	8	51*	0	1
Cc1cccc(NC(=O)Cn2nnc(-c3ccc(N)cc3)n2)c1C	5	4	0	-1
CC(=O)N1CCc2c(sc(NC(=O)/C=C/c3ccccc3Cl)c2C#N)C1	-3	50*	0	1
CCOc1ccc(NC(=O)c2ccc(C(C)(C)C)cc2)cc1	-13	-29	0	-1
CCC(=O)NC(c1ccco1)c1ccc2cccnc2c1O (configuration not stated)	70*	27	-2	-2
Cc1ccc(CN2CCCC(C(=O)N3CCCCC3)C2)cc1 (configuration not stated)	34	6	0	1
Cc1ccccc1OCC(=O)Nc1ccc(Oc2ccc3c(c2)C(=O)NC3=O)cc1	11	52*	0	1
Cc1cc(NC(=O)CSc2nc3ccsc3c(=O)n2Cc2ccccc2Cl)no1	-5	-15	0	0
O=c1c2sc(=S)n(Cc3ccco3)c2nc(SCc2ccc(F)cc2Cl)n1-c1ccc(F)cc1	3	-5	0	-1
CCCNc1ccnc2c(-c3ccsc3)cnn12	17	54*	0	-1
O=C(Nc1ccc2c(c1)C(=O)NCCO2)c1ccc(Cl)cc1	-16	-77	0	0
COc1ccc(Cc2cnc(NC(=O)COc3ccccc3OC)s2)cc1	-1	48*	1	1
COc1cc(C(=O)NN=C(C2CC2)C2CC2)cc(OC)c1OC	-5	59*	0	-1
O=C(CCN1CCN(c2ccccc2)CC1)N/N=C/c1ccc(O)c(O)c1O	70*	4	-1	1
O=c1c(-c2ccc3c(c2)OCCCO3)coc2cc(O)ccc12	-1	75*	0	-3
COc1ccc2nc(NC(=O)c3sc4nc(C)cc(C)c4c3N)sc2c1	4	35*	1	1
Cc1ccc(-c2nc(-c3nonc3N)no2)cc1	8	-30	0	2
CC(=O)Oc1ccc(C(=O)Nc2ccc3ccccc3c2)cc1	-17	36*	0	-1
COc1ccc(-c2nc3cc(N)ccc3o2)cc1	-3	31	0	-6
COc1ccc(N2CCN(C(CNS(=O)(=O)c3ccc(OC)c(C)c3)c3ccco3)CC2)cc1 (configuration not stated)	68*	6	0	0
CC(=O)C1=C(c2ccc(C(C)(C)C)cc2)N(C(C)=O)n2c(C)nnc2S1	1	39*	0	-1
CCOC(=O)C1CCN(c2nc(-c3ccncc3)nc3cnccc23)CC1	-4	33*	0	4
N#Cc1ccc2c(c1)N(Cc1ccccc1F)C(=O)C1CCCN21 (configuration not stated)	-3	5	0	2
SMILES	MITF inh	TEAD-YAP inh	FBW7 act	GPR151 ag
COc1cc(C)c(S(=O)(=O)N2CCc3ccccc32)cc1C	13	50*	0	0
COc1ccc(N2CCN(c3ncnc4c3cnn4C)CC2)cc1	0	-4	0	0
Cc1cc(C)cc(NC(=O)CCS(=O)(=O)c2ccc3c(c2)SCC(=O)N3)c1	3	-4	0	2
COc1cccc(C2C(C#N)=C(N)OC3=C2C(=O)CC(c2ccccc2)C3)c1OC (configuration not stated)	26	6	1	0
Cn1c(=O)c2c(nc(NC3CCCCC3)n2CCCc2ccccc2)n(C)c1=O	14	-6	0	1
CCC(C)C(=O)NCc1nnc2n1CCN(Cc1cccc(F)c1)CC2 (configuration not stated)	10	2	0	0
CC(C)C(=O)Nc1ccc(NC(=O)C(C)(C)C)cc1	6	-6	0	-1
CN(C)/C=C1/C(=O)N(c2nc3ccccc3s2)N=C1c1ccccc1	0	5	0	0
COc1cccc(C2/C(=C(/O)c3ccc(C)cc3)C(=O)C(=O)N2CCCC(=O)O)c1 (configuration not stated)	14	5	0	-1
O=C(CSc1cn(CCNC(=O)c2cccc(C(F)(F)F)c2)c2ccccc12)Nc1ccccc1	-13	0	0	-2
CCC(Nc1ccc(Br)cc1)C(=O)N/N=C/c1ccc(O)cc1O (configuration not stated)	18	76*	0	0
COCCNC(=O)C(=O)NCC(c1ccco1)S(=O)(=O)c1ccccc1 (configuration not stated)	13	2	0	-1
Cc1ccc(N(CCC(N)=O)C(=O)CCl)cc1	-1	76*	0	0
Cc1nc(C(C)NC(=O)c2cc(COc3ccc(F)cc3F)on2)cs1 (configuration not stated)	9	-4	2.0*	0
NC(=O)c1ccccc1NC(=O)c1ccc(Cn2nnc3ccccc32)cc1	4	56*	0	0
COc1cccc(C(=O)N2c3ccc(Cl)cc3-c3c(ssc3=S)C2(C)C)c1	-1	6	-1	1
FC(F)(F)c1ccc(Cn2cnc3c(NC4CCN(Cc5ccccc5)CC4)nc(-c4ccccc4)nc32)cc1	10	10	0	1
CC(C)c1ccc(NC(=O)CSc2nc3[nH]ncc3c(=O)n2-c2ccccc2)cc1	3	39*	0	4
Cc1ccc(/C=C/C(=O)NC(C)c2ccccc2)o1 (configuration not stated)	4	5	0	1
COc1ccc(CN2CCN(Cc3ccccc3Br)CC2)cc1OC	49	-1	0	0
c1ccc2ncc(-c3ccc4c(c3)COC3(CCNCC3)O4)cc2c1	17	64*	0	-1
CCOCC(=O)Nc1cc(-c2cn3nc(OC)ccc3n2)ccc1F	-10	68*	0	-6
C=CCn1c(SCc2cccc(C)c2)nc2c1c(=O)[nH]c(=O)n2C	-7	45*	0	-1
Cc1ccc(N(C(C)C(=O)N2CCCC2)S(C)(=O)=O)cc1C (configuration not stated)	1	0	0	1
CC(=O)N1CCN(CC(=O)Nc2ccc(F)c(F)c2F)CC1	13	-1	0	3
C/C(=N\NC(=O)c1cc(-c2ccncc2)nc2ccccc12)c1ccc(-n2ccnc2)cc1	-11	43*	0	1

Screening results as filed in PubChem.
